{
  "source": "PubChem BioAssay AID743461",
  "about": "(Broad Institute, 2014)",
  "assay": "inhibitors of PGC-1a-driven COX5a expression, dose response, cell-based, C2C12 myotubes, RT-qPCR, cherry-picked samples (AID 743461)",
  "conditions": "C2C12 myotubes PGC-1a adenovirus, at 0.0285 µM",
  "note": "The list shows a part of the results. Unmarked numbers belong to inactive results.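 Rule for the calls: active = fitted dose curve reaching 40% activity at or below the highest valid dose tested; inconclusive = flat fit between 30% and 70%, or an unusable fit; inactive = the rest.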",
  "data": [
    {"smiles": "N#Cc1ccc(-c2ccc(C3[C@@H]4CN(S(=O)(=O)c5ccc(F)cc5)C[C@H]3N4)cc2)cc1", "note": "(stereo partly specified)", "values": [
      {"measurement": "maximal activity", "result": -35.2, "unit": "%"}
    ]}
  ]
}
